Assay outcomes as filed in PubChem BioAssay.
PNC inhibitor – inhibitors of perinucleolar compartment assembly; PC3M PTB-GFP, PNC prevalence imaging, 16 h; active compounds read low; activity change (PNC), negative = inhibition, % at 10 µM; 140,000 tested, 3.1% active; AID 2417;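 active means readout at or below -70, meaning at least 70% loss of cells showing the perinucleolar compartment, a nuclear body marking cancer cells; inconclusive means readout between -30 and a set limit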;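 further: plate controls were DMSO wells for no effect and camptothecin positive control wells for full effect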
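PC3M cells stably expressing PTB-GFP, 750–1000 cells/well, treated 16 h at 37 °C with compound (23 nl of library stock), in duplicate. After paraformaldehyde fixation and Hoechst stain, imaged at 20x; PNC prevalence scored by image analysis.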
IMPase cell inh – IMPase inhibition in cells. P97697. CHO-M1 cells, IP1 accumulation, HTRF TR-FRET ratio. inhibition (IP1 accumulation), % at 46.1 µM. 120,000 tested, under 10 active. AID 901; active means well fitted curve in the direction sought with a large enough effect in the signal ratio, not every such curve was filed as active; inconclusive means small, poorly fitted or top-dose-only effect, or a change in a side signal; inactive means no such curve, though single readings can be large or run the other way; the % refers to the signal ratio;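 further: cells stimulated with carbachol in lithium chloride buffer; plate controls were DMSO basal wells for no effect and reference inhibitor wells for full effect; higher means more IMPase inhibition seen as more IP1 and lower FRET ratio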
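CHO-M1, 2000 cells/well, cultured 16–30 h; cpd up to 46 uM; carbachol (50 uM solution, stimulation buffer w/ 50 mM LiCl, pH 7.4), 30 min 37C; IP-One TR-FRET, 10 min RT; Ex 320/Em 665, 620; Hill-fit AC50.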
IMPase Li inh – membrane-permeable IMPase blocker, potentiated with lithium; CHO-M1 cells, IP1 TR-FRET (IP-One), carbachol + lithium; Potency, µM (doses to about 59.4 µM), inactives show top-dose activity, negative = IMPase inhibition, hits mostly inhibitors; 210,000 tested, 0.35% active;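 further: IP1 builds up when IMPase is blocked and the TR-FRET signal falls; potency means the concentration at half of the fitted maximal effect; plate controls were basal vehicle for no effect and high inhibitor control for full effect; nearly all actives have a fitted effect of over 50% in size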
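Test compounds were applied to CHO-M1 cells previously cultured for 16–30 h at 2000 per well. A small lithium amount accompanied them; after 30 min at 37C, IP1 was quantified by TR-FRET.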
12-hLO inh – inhibitors of human 12-lipoxygenase (ALOX12); P18054; purified 12-hLO, xylenol orange hydroperoxide absorbance; Potency, µM (highest dose often 57.1 µM), for the others: top-dose activity change, negative = inhibition, most hits filed as inhibitors; 150,000 tested, 0.12% active; AID 1452; further: potency means the concentration at half of the fitted maximal effect; nearly all actives have a fitted effect of over 55% in size
Target sequence (P18054 whole entry, looked up): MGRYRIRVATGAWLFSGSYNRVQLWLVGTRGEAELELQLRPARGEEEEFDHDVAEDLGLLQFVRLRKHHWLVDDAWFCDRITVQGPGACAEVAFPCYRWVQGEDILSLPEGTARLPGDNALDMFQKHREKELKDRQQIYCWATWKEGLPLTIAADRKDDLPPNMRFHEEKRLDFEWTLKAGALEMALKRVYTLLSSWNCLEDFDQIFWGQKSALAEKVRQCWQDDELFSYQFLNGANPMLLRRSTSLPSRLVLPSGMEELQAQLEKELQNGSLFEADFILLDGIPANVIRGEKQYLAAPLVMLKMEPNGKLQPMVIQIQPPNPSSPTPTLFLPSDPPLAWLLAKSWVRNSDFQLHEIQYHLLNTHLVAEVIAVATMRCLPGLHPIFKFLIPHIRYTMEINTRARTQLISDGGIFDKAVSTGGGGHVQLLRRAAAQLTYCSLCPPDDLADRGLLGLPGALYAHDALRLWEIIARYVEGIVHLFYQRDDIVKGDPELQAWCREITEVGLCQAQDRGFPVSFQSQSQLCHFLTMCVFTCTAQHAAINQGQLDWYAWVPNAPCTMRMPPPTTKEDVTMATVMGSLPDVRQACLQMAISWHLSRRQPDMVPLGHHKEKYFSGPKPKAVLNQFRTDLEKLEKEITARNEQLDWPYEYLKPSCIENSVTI
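150 nM 12hLO, 25 mM Hepes pH 7.0 + 0.01% Triton X-100; cpd preinc 15 min RT; 40 uM arachidonic acid, 30 min RT; Fe-XO 30 min; A573/A405 ratio as read-out.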
ALOX15B inhib – blocks human 15-lipoxygenase 2 activity; purified 15hLO-2, xylenol orange hydroperoxide absorbance; Potency, µM (titrated, usually from 57.1 µM), for inactives: top-dose activity change, negative = inhibition, most hits filed as inhibitors; O15296; AID 881; 110,000 tested, 0.56% active; further: potency means the concentration at half of the fitted maximal effect; nearly all actives have a fitted effect of over 60% in size
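Screening format was qHTS against 50 nM purified 15hLO-2 in Hepes pH 7.5 with detergent. Activity follows hydroperoxide formation from 45 uM arachidonic acid, measured as 573:405 nm absorbance ratio of the ferric-xylenol orange complex.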
An asterisk follows results filed as active; ? = inconclusive; . = no result given; ! = a repeat was not active; [ ] = another dose, or the depositor's remark. Shown is part of a subset that was picked to be rich in hits. Unless noted, the call rests on the fitted dose curve; in most records, active means well fitted curve in the direction sought with a large enough effect; inconclusive means small, poorly fitted or top-dose-only effect, or another doubt; inactive means no such curve, though single readings can be large; an effect the other way counts as inactive or inconclusive. Unless noted, on the % scale 0 is the no-effect control and ±100 the full control effect.

SMILES	PNC inhibitor	IMPase cell inh	IMPase Li inh	12-hLO inh	ALOX15B inhib
N#Cc1c(NC(=O)/C=C/c2ccco2)sc2c1CCCC2	-112*	-8	-3%	-15%	.
COC(=O)[C@@H]1C(O)[C@@H](C(=O)OC)[C@H](C)N(C)[C@@H]1C (stereo not given in full)	.	.	-4%	4%[11.4 µM]	-2%[11.4 µM]
COc1ccc(N(CC(=O)NC2CCCCC2)C(=O)CNC(=O)c2ccco2)cc1OC	-100*	9	9%	-1%	.
C=CCc1ccc(O)c(-c2ccc(O)c(CC=C)c2)c1	.	.	-1%	.	.
COc1ccc(CCn2c(SCC(=O)Nc3cc(C)on3)nc3ccsc3c2=O)cc1OC	?	?	11µM*	-2%	5%[11.4 µM]
O=C(c1ccc2snnc2c1)N1CCSCC1	-6	-3	16%[38.3 µM]	-8%	-2%
CC(=O)/C=C\C1[C@]2(C)CCCC(C)(C)C2CC[C@@]1(C)O (stereo not given in full)	.	.	-6%	-2%	5%
O=C(CCc1nc2ccccc2[nH]1)N1CCc2ccccc2C1	-91*	.	5%	5%	.
N[C@H](Cc1ccccc1)C(=O)O	.	.	-11%	.	.
COc1cccc(C(=O)Nn2c(C)nnc2-n2nc(C)cc2C)c1	-100*	-10	6%	-3%	.
CC(=NC1CCCCC1)C1=C(O)c2ccccc2C1=O	34	2	5%[38.3 µM]	-10%	16µM*
CCCCNC(C(=O)Nc1ccc([N+](=O)[O-])cc1Br)c1ccccc1 (stereo not given)	-118*	.	-2%	-8%	.
Cc1ccc(-c2[nH]c3ccccc3c2SCCNC(=O)c2cc3ccccc3oc2=O)cc1	67	.	23%	-3%	.
O=C(NCc1ccc(F)cc1)N[C@@H](Cc1ccccc1)C(=O)O	-127*	-2	-5%[38.3 µM]	-4%	-3%
Cc1nc(NCc2ccccc2)c2nc(-c3ccccc3)n(CCN3CCOCC3)c2n1	.	.	5%	-4%	39%
CCC(=O)[C@@H](c1ccccc1)c1ccccn1	.	.	-8%	9%[11.4 µM]	-7%[11.4 µM]
CCCCCOC(=O)CSc1ncnc2c1sc1nc(N3CCOCC3)c3c(c12)CCCC3	.	-4	.	.	.
O=C1c2ccccc2C(=O)N1Nc1ccccc1	-106*	-5	0%[38.3 µM]	-9%	-9%
CSc1nc(N)c2ncn([C@@H]3O[C@H](COP(=O)(O)OP(=O)(O)OP(=O)(O)O)[C@H](O)[C@H]3O)c2n1	.	.	-10%	.	.
COc1cccc(-c2nc(-c3ccccn3)no2)c1OC	-84*	1	39%[38.3 µM]	-3%	-2%
CCOc1ccc(S(=O)(=O)N2c3ccccc3CC2C)cc1 (stereo not given)	-103*	0	55%[38.3 µM]	5%	-7%
O=C(CN1CCN(c2ccc(F)cc2)CC1)NCC1CCCO1 (stereo not given)	14	-9	-13%[38.3 µM]	-1%	-2%
CN(CCc1ccccn1)c1ccc2c(c1)C(=O)c1ccccc1-2	.	.	10%	-1%[11.4 µM]	2%[11.4 µM]
CCOC(=O)C1=C(C)NC(=S)NC1c1cccc(O)c1 (stereo not given)	.	-3	14%	2%	8%
CCc1ccc(Oc2nc3c(C)cccn3c(=O)c2/C=C(\C#N)c2nc3ccccc3s2)cc1	.	7	.	.	.
SMILES	PNC inhibitor	IMPase cell inh	IMPase Li inh	12-hLO inh	ALOX15B inhib
Cc1c(N=Cc2c(O)n(Cc3ccco3)c(=O)c3ccccc23)c(=O)n(-c2ccccc2)n1C	-100*!	0	31%[38.3 µM]	-13%	?
CCCCC(c1nnnn1CCOC)N1CCN(CC)CC1 (stereo not given)	-100*	-10	14%	2%	.
Cc1ccc(NC(=O)CSc2nnc(NC(=O)CN3CCOCC3)s2)cc1	-117*	0	19%[38.3 µM]	2%	1%
COCC(=O)N1CCC2(CCCN(C(=O)Nc3ccc(OC)cc3)C2)CC1	.	.	6%	0%	-7%
O=C1C2C3C=CC(C3)C2C(=O)N1CCc1ccccc1 (stereo not given)	13	-2	42%[38.3 µM]	1%	11%
COc1ccc(C(=O)CCN2CCCCCC2)cc1	10	0	1%[38.3 µM]	-2%	-23%
CSc1ccc2c(c1)N(CCCN(C)C)c1ccccc1S2	.	.	27%	5%[11.4 µM]	0%[11.4 µM]
CN(C)C(=O)c1ccc(-c2cncnc2NCCN2CCOCC2)cc1	.	.	1%	4%	11%
COc1ccc(N2CSC3=C(C#N)C(c4cc(OC)ccc4OC)CC(=O)N3C2)c(OC)c1 (stereo not given)	1	-1	10%[38.3 µM]	?	10µM*
O=C(c1cccnc1)c1cccnc1	-124*	.	2%	-3%	.
C=C(C)C(=O)/C=C/CCC/C=C/C(=O)OCC	.	.	33%	.	.
CCC(CC)C(=O)Nc1cc([N+](=O)[O-])ccc1Cl	-116*	.	6%	-4%	.
CC(C)(C)c1ccc(Oc2nc3ccccn3c(=O)c2/C=C(\C#N)c2nc3ccccc3[nH]2)cc1	.	-11	.	.	.
COc1ccccc1C(=O)Nc1ccc2nc(SCC(=O)N(C)C)sc2c1	-114*	.	-6%	-2%	.
CCc1cccc(CC)c1NC(=O)COC(=O)c1cccc(S(=O)(=O)N2CCc3ccccc3C2)c1	-90*	.	11%	-5%	.
O=C(NN1C(=O)C2C3C=CC(C3)C2C1=O)c1ccncc1 (stereo not given)	-113*	.	3%	2%	.
CCOc1ccc(S(=O)(=O)N2CCN(C(=S)NCc3ccco3)CC2)cc1	-87*	.	3%	-1%	.
CS(=O)(=O)c1ccc2nc(NC3(C(F)(F)F)N=C4SCCN4C3=O)sc2c1 (stereo not given)	-106*	-8	-5%[38.3 µM]	10%	-2%
C[C@@]12C[C@H](O)[C@@H]3[C@H](CCC4=CC(=O)CC[C@]43C)[C@H]1CC[C@@H]2c1csc(-c2ccccc2)n1	.	.	.	4%[11.4 µM]	0%[11.4 µM]
COC(=O)c1ccc(C(NC(=O)OCc2ccccc2)/C(C)=C/[C@@H](C)C(=O)N[C@@H](CO)Cc2ccccc2)cc1 (stereo not given in full)	.	.	10%	2%	1%
O=C1CSC2=NCN(c3ccc4c(c3)OCO4)CN12	42	0	10%[38.3 µM]	-12%	-6%
Fc1cccc(NCc2ccccc2-c2nnc(-c3ccccc3Cl)o2)c1	.	5	.	.	.
O=c1c2ccccc2c2ccccc2c(=O)n1-c1cc2c3ccccc3ccc2c2ccccc12	.	.	-2%	7%[11.4 µM]	-8%[11.4 µM]
C=C(C)[C@@H]1CCC2(C(=O)O)CC[C@]3(C)[C@H](CC[C@@H]4[C@@]5(C)CCC(=O)C(C)(C)[C@@H]5CC[C@]43C)[C@@H]12 (stereo not given in full)	-95*	.	17%	0%	.
Cc1ccc2[nH]c(=O)c(CN(CCCN3CCOCC3)Cc3nnnn3C3CCCC3)cc2c1	-100*	-3	-4%[38.3 µM]	-1%	14%
